Source: PubChem BioAssay (NCI)
Compounds without any hit were thinned out: in the full panel of roughly 83,000, 20% have a hit.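 For each line, cells grew in 96-well plates with the test compound present at a single concentration for 48 hours.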 A number with no mark means an inactive call. Calls of active or inactive are those of the source.

system: HS 578T breast; assay: NCI-60 one-dose screen, 48 h (100 = growth as untreated, 0 = no growth, -100 = all killed); conditions: 10 µM unless noted
Method: Growth inhibition of the HS 578T human tumor cell line is measured as a screen for anti-cancer activity. Cells are grown in 96 well plates and exposed to the test compound for 48 hours. Compounds are tested at a single concentration, which is 10^-5 M for most compounds. The reported endpoint is percent growth (GI% or GIPRCNT), where numbers from 0 - 100% represent growth inhibition, and numbers from -100% - 0 represent cell death. For example, a value of 40 represents 60% growth inhibition. A value of 0 means no net growth occurred over the course of the experiment. A value of -40 indicates 40% of cells at the beginning of the experiment died by the end of the experiment. A value of -100 means all cells are dead at the end of the experiment.
NCI-60 Human Tumor Cell Lines Screen was performed using the standard one-dose NCI protocol, which is described in more detail at https://dtp.cancer.gov/discovery_development/nci-60/default.htm.
Compounds with GIPRCNT values below 10 were considered active. Activity score was based on GIPRCNT using the following formula: […]
Score is 0 for GIPRCNT values of 100 or above, 50 for GIPRCNT values of 0, and 100 for GIPRCNT values of -100.

Structure (SMILES)	growth
CCOC(=O)c1c(C)[nH]c(C)c1C=O	98.9%
CSCCC(NC(=O)C(Cl)Cl)C(=O)O (stereo not given)	97.8%
CCOC(=O)N[C@H]1CCc2cc(OC)c(OC)c(OC)c2-c2ccc(SC)c(=O)cc21	9.15% (active)
O=c1n(CC2CO2)c(=O)n(CC2CO2)n1CC1CO1 (stereo not given)	90.5%
CC(=O)NC(CCC(=O)c1ccccc1)C(=O)O (stereo not given)	108%
Cc1ccc(S(=O)(=O)Oc2ccc3sc4c(CO)ccc(NCCN(C)C)c4c(=O)c3c2)cc1	-44.2% [100 µM] (active)
O=CNCCc1ccccc1	102%
CC1=CC(=Nc2ccc(N(C)C)cc2)C=C(C)C1=O	90.8%
CCC12OC(COc3ccccc3)CN1CCN2c1ccccc1 (stereo not given)	99.1% [100 µM]
CC(C)C1CCC(C)C(O)C1 (stereo not given)	93.5%
COC1OC(C(COC(C)=O)OC(C)=O)C(OC(C)=O)C(OC(C)=O)C1OC(C)=O (stereo not given)	129%
O=C(OCC1CCCO1)c1ccc([N+](=O)[O-])cc1 (stereo not given)	96.7%
CCOc1ccc(C(=O)NCC(C)C)cc1	107%
CCOC(C=O)OCC	109%
Cc1ccc(S(=O)(=O)NC(=O)NCCSSCCNC(=O)NS(=O)(=O)c2ccc(C)cc2)cc1	97.5%
O=C1NC(=O)/C(=C\c2ccncc2)N1	95%
CCNCC(C)(C)O	113%
CC1(C)OC(=O)CC1=O	96.6%
O=C(NCc1ccco1)Nc1cccc2c(NC(=O)NCc3ccco3)cccc12	88.2% [100 µM]
OCCc1ccc(Cl)cc1	95%

Structure (SMILES)	growth
Cc1ccc(NC(=O)c2ccccc2Cl)cc1	103%
CC1CCC(C)(C)c2ccccc21 (stereo not given)	105%
CN(C(=S)S(=O)(=O)C12CC3CC(CC(C3)C1)C2)c1ccccc1	85%
Cc1cc(C(=O)NN)c(C#N)c(=O)[nH]1	121%
Nc1ccc(F)cc1F	108%
CCCCOC(=O)c1ccccc1O	103%
NC(=S)N/N=C/c1ccc(Cl)cc1	112%
C/C=C/C1OCC(CC)C(CCC)O1 (stereo not given)	107%
C=CCS(C)(=O)=O	89.2%
CC(=O)NNC(=S)N/C=C/c1c(C)ccc([N+](=O)[O-])c1[N+](=O)[O-]	108%
COc1cc(N)c2ncccc2c1Cl	130%
CC(=O)OCC1CCC(COC(C)=O)CC1 (stereo not given)	106%
Nc1cc(F)ccc1[N+](=O)[O-]	98.7%
C=C1C(=O)C2CCC1C2 (stereo not given)	73.7%
CCC1CCC(C)NC1 (stereo not given)	95.7%
CC(=O)Oc1c(Cl)cccc1-c1ccccc1	90.7%
C[C@H](CCC[C@H](C)OS(=O)(=O)c1ccccc1)OS(=O)(=O)c1ccccc1	105%
CC(=O)OC(C)c1cccc(C#N)c1 (stereo not given)	106%
O=S(=O)(OCCOS(=O)(=O)c1ccccc1)c1ccccc1	108%
O=S(=O)(O)c1ccc(O)c(C2CCCCC2)c1	116%
